This excerpt belongs to a sample that is enriched for hits.
G9a inh = G9a (human) methyltransferase inhibition. 8.8% of 350,000 active. AID 504332. Q96KQ7. Potency, µM (highest dose often 102 µM), for inactives: at the highest dose activity, negative = inhibition, hits mostly inhibitors. G9a H3K9 monomethylation, AlphaScreen, 2 h; further: on the % scale 0 is the no-effect control and ±100 the full control effect; nearly all actives have a fitted effect of over 75% in size
Target sequence (Q96KQ7 913-1193 limits assumed): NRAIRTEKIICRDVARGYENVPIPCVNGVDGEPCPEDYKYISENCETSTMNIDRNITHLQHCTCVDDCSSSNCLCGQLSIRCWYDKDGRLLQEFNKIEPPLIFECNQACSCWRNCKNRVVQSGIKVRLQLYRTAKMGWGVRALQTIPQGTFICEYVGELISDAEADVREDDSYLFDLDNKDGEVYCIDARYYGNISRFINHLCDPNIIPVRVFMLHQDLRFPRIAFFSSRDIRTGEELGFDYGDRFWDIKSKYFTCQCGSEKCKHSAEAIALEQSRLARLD
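G9a (20 nM) preincubated 15 min RT with compounds, then 500 nM biotinylated H3K9 peptide and 20 uM SAM added; 2 h RT reaction. Monomethyl-H3K9 product detected by AlphaScreen with anti-H3K9me1 antibody, streptavidin donor and anti-rabbit IgG acceptor beads.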
VDR inhibitor = inhibitors of human vitamin D receptor; P11473; VDR-SRC2-3 peptide fluorescence polarization, 2 h; Potency, µM, for inactives: max response, negative = inhibition, most hits filed as inhibitors; 0.93% of 400,000 active; AID 504847; further: on the % scale 0 is the no-effect control and ±100 the full control effect
Target sequence (P11473 whole entry, looked up): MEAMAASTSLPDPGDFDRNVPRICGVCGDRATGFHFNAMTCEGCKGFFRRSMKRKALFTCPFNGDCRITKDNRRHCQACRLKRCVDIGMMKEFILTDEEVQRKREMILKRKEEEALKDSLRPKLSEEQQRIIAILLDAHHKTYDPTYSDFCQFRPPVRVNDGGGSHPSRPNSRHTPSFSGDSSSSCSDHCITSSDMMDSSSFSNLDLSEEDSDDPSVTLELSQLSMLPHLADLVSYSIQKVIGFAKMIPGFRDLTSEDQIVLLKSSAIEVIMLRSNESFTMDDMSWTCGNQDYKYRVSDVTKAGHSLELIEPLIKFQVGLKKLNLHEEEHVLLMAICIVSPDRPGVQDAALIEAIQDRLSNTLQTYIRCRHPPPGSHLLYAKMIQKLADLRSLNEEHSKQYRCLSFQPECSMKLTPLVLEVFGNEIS
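Inhibition of the VDR/SRC2-3 peptide interaction is quantified by fluorescence polarization. Compounds (23 nl, pintool) incubate with the reagents for 2 hours at ambient room temperature.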
12-LOX inh = blocks human arachidonate 12S-lipoxygenase | Potency, µM (titrated, usually from 108 µM), for the others: top-dose activity change, negative = inhibition, usual class: inhibitors | purified 12hLO, xylenol orange hydroperoxide absorbance | 1.1% of 580,000 active | P18054 | AID 1671190; further: on the % scale 0 is the no-effect control and ±100 the full control effect
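Purified human 12hLO at 150 nM in 25 mM Hepes, 0.01% Triton X-100, pH 7.0, preincubated 15 min at room temperature with compound. Reaction started with 40 uM arachidonic acid, 30 min at room temperature. Hydroperoxide measured by Fe-xylenol orange, 573/405 nm absorbance ratio.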
Glioma ERSR ind = ER stress response induction in glioma; U87-MG GRP78 promoter luciferase reporter, 16 h; Potency, µM, inactives show at the top dose activation, usual class: activators; 0.02% of 420,000 active; AID 602332; further: series mostly up to about 76 µM; % of control where 0% means no effect; nearly all actives have a fitted effect of over 35% in size
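Stably transfected U87-MG human glioma cells carrying a GRP78-based luminescent sensor were seeded at 1000 cells/well, pin-dosed with compounds and incubated 16 h. Luciferase reagent was then added, and end-point luminescence was read after 10 min at room temperature.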
Sfp inh = Sfp phosphopantetheinyl transferase inhibition; Q9F4F7; Biochemical Sfp PPTase activity, qHTS; 3.5% of 310,000 active; Potency, µM, without a hit: largest response in the series, negative = inhibition, hits mostly inhibitors;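 further: the enzyme is Sfp with the accession as filed and its product quenches rhodamine fluorescence; 0% = enzyme reaction without inhibitor and -100% = no enzyme wells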
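Fluorescence-quenching assay: 15 nM Sfp-PPTase preincubated 15 min at room temperature with compound, then 5 uM rhodamine-CoA and 12.5 uM BHQ-2-labelled YbbR peptide added. Fluorescence (ex 525/em 598 nm) read at start and after 30 min; difference gives rate.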
Numbers without * were called inactive; [ ] = dose if it differs, or a comment. The call rests on the fitted dose curve; in most records, active means well fitted curve in the direction sought with a large enough effect; inconclusive means small, poorly fitted or top-dose-only effect, or another doubt; inactive means no such curve, though single readings can be large; an effect the other way counts as inactive or inconclusive. Potency means the concentration at half of the fitted maximal effect.

Screening COc1ccc(C(=O)N2CCOCC2)cc1Br returned G9a inh 3%[12.7 µM], VDR inhibitor 0%, 12-LOX inh 3%, Glioma ERSR ind -6% and Sfp inh 11%.
For CN(Cc1ccco1)c1ncncc1-c1cccc(C#N)c1 the results were G9a inh 3%[0.501 µM], VDR inhibitor inconclusive, 12-LOX inh 1%, Glioma ERSR ind -1% and Sfp inh -12%.
CCOC(=O)C(=Cc1ccc(C)cc1)C(=O)OCC was read as 12-LOX inh 2%.
Screening Fc1ccc(N/N=C/c2ccc(N3CCOCC3)cc2)c(F)c1 returned G9a inh 10µM*, VDR inhibitor -25%, 12-LOX inh inconclusive, Glioma ERSR ind 0% and Sfp inh 4%.
`O=C(N/N=C1/C(=O)c2cccc3cccc1c23)c1ccc(Cl)cc1` gave G9a inh inconclusive, VDR inhibitor 4%, 12-LOX inh 0%[57.4 µM], Glioma ERSR ind -4% and Sfp inh 45µM*.
Screening Cc1ccc(CN2CCN(/N=C/c3cc(Br)cc(Br)c3O)CC2)c(C)c1 returned G9a inh 40µM*, VDR inhibitor -18%, 12-LOX inh 19%, Glioma ERSR ind -2% and Sfp inh 0%.
For O=C(Nc1c(F)c(F)c(F)c(F)c1F)C12CC3CC(CC(C3)C1)C2 the results were 12-LOX inh 55%.
`COc1cccc(C(=O)Nc2ccc(NC(=O)C3CC3)nc2)c1` gave G9a inh 40µM*, VDR inhibitor -7%, 12-LOX inh inconclusive, Glioma ERSR ind 0% and Sfp inh 14%.
`CN(C(=O)c1cccc(N2C(=O)C3CC=CCC3C2=O)c1)C1CCCCC1` (configuration not stated) gave G9a inh 50µM*, VDR inhibitor -3%, 12-LOX inh 0%, Glioma ERSR ind 1% and Sfp inh -11%.
Screening C/C(=N\NC(=O)c1ccc(F)cc1)c1ccc(N2CCOCC2)cc1 returned G9a inh 40%, VDR inhibitor 12%, 12-LOX inh 9%, Glioma ERSR ind -3% and Sfp inh 14%.
For COc1ccc(-c2cc(N3CCCC(NC(=O)c4cccc(OC)c4)C3)n[nH]2)cc1 (configuration not stated) the results were 12-LOX inh 35%.
For C=CCn1c(SCC(=O)Nc2sccc2C(N)=O)nc2sc(CC)cc2c1=O the results were G9a inh -5%[59 µM], VDR inhibitor 18%, 12-LOX inh -17%, Glioma ERSR ind -2% and Sfp inh -1%.
CCOc1ccc(NC(=O)CSC2=C(C#N)C(c3ccccc3Cl)C(C(C)=O)=C(C)N2)cc1 (configuration not stated) was read as 12-LOX inh 32µM*.
For Cc1onc(-c2ccccc2)c1C(=O)N(Cc1ccccn1)Cc1ccccn1 the results were G9a inh 37%[59 µM], VDR inhibitor 1%, 12-LOX inh -22%, Glioma ERSR ind -9% and Sfp inh 18%.
Screening CC(=O)N(c1ccc2oc(=O)sc2c1)S(=O)(=O)c1cccc2cccnc12 returned G9a inh 22µM*, VDR inhibitor inconclusive, 12-LOX inh inconclusive, Glioma ERSR ind -6% and Sfp inh -13%.
`COc1ccc(NC(=O)C2CCCCN2N)cc1OCC(C)C` (configuration not stated) gave G9a inh 10µM*, VDR inhibitor -2%, 12-LOX inh inconclusive, Glioma ERSR ind -1% and Sfp inh -16%.
Screening Cn1c(=O)n(C)c2cc(S(=O)(=O)c3ccc(F)cc3)c(NC(=O)Cc3ccccc3Cl)cc21 returned 12-LOX inh -15%.
Screening COc1ccccc1N1CCN(CC(O)COc2c(OC)cccc2OC)CC1 (configuration not stated) returned G9a inh 14µM*, VDR inhibitor -15%, 12-LOX inh -4%, Glioma ERSR ind -4% and Sfp inh -9%.
O=C(Cc1ccc2c(c1)CCCC2)NC1CCCCCC1 was read as 12-LOX inh 77%.
Screening CC(C)c1ccc(NS(=O)(=O)c2ccc3[nH]cc(C(=O)NC4CCCCC4)c(=O)c3c2)cc1 returned G9a inh inconclusive, VDR inhibitor -4%, 12-LOX inh 35µM* and Glioma ERSR ind -3%.
Screening Cc1onc(-c2ccccc2Cl)c1C(=O)Nc1sc2c(c1C#N)CCC2 returned G9a inh 10µM*, VDR inhibitor -11%, 12-LOX inh inconclusive, Glioma ERSR ind -2% and Sfp inh 18µM*.
`O=C(NCCCN1CCCC1=O)c1cc2cc(Cl)ccc2[nH]1` gave 12-LOX inh 2%.
For O=C(CNS(=O)(=O)c1ccc2ccccc2c1)OCc1nnc(-c2ccccc2)o1 the results were G9a inh 22µM*, VDR inhibitor 6%, 12-LOX inh -4%, Glioma ERSR ind 1% and Sfp inh -2%.
CCOC(=O)N1CCN(c2nc(-c3ccc(F)cc3)cs2)CC1 was read as G9a inh -7%[12.7 µM], VDR inhibitor 25%, 12-LOX inh 0%, Glioma ERSR ind 10% and Sfp inh -1%.
Screening O=[N+]([O-])c1cc(-c2ncccn2)c([N+](=O)[O-])s1 returned G9a inh 28µM*, VDR inhibitor 35µM*, 12-LOX inh -28%, Glioma ERSR ind -15% and Sfp inh inconclusive.
COCCN[C@@H]1C[C@@H]2c3[nH]c4ccccc4c3C[C@@H](C(=O)OC)N2[C@H](c2ccccc2)C1 was read as 12-LOX inh 125%[176 µM].
For Cc1nn(CCOc2ccccc2Cl)c(C)c1[N+](=O)[O-] the results were G9a inh 50µM*, VDR inhibitor 9%, 12-LOX inh 23%, Glioma ERSR ind 3% and Sfp inh 5%.
COc1ccc(C(NC(=O)/C=C/c2ccco2)c2ccc(OC)c(OC)c2)cc1OC was read as G9a inh 8.9µM*, VDR inhibitor -21%, 12-LOX inh inconclusive, Glioma ERSR ind -5% and Sfp inh 20µM*.
`Fc1c(F)c(F)c(CSc2nc3ccccc3[nH]2)c(F)c1F` gave G9a inh 4%[12.7 µM], VDR inhibitor 18%, 12-LOX inh 0%, Glioma ERSR ind 3% and Sfp inh -2%.
`Cc1cccc(OCCc2noc(C3CCCCN3)n2)c1` (configuration not stated) gave 12-LOX inh 49%.
For CCOC(=O)C(C(C)=O)=C1SCCS1 the results were 12-LOX inh -2%.
`COc1cccc(OC)c1OCC(O)CN1CCN(c2ccccc2)CC1` (configuration not stated) gave G9a inh inconclusive, VDR inhibitor -16%, 12-LOX inh 17%, Glioma ERSR ind -2% and Sfp inh 7%.
CCc1cccc(C)c1NC(=O)Cn1nc(C(=O)O)c2ccccc2c1=O was read as 12-LOX inh 16µM*.
`CC(C(=O)N1CCCc2ccccc21)N1CCN(c2ccccn2)CC1` (configuration not stated) gave G9a inh 2.5µM*, VDR inhibitor 16%, 12-LOX inh -28%, Glioma ERSR ind 1% and Sfp inh inconclusive.
CC(/C=N/N1CCN(c2ccc(C)cc2)CC1)=C\c1ccccc1 was read as G9a inh 2%[59 µM], VDR inhibitor 13%, 12-LOX inh 0%, Glioma ERSR ind -2% and Sfp inh 14%.
Cc1cc(C)cc(N=Cc2c(O)c3ccccc3oc2=O)c1 was read as G9a inh 10%, VDR inhibitor 0%, 12-LOX inh 0%, Glioma ERSR ind 0% and Sfp inh 19%.
Screening Oc1ccc(-n2cccc2/C=N/n2cnnc2)cc1 returned G9a inh inconclusive, VDR inhibitor 20%, 12-LOX inh 14%, Glioma ERSR ind 2% and Sfp inh -2%.

Assay outcomes as filed in PubChem BioAssay.
